# Assay results published in PubChem BioAssay (EPA / NIEHS).
# Where “and” joins values, the source holds several entries; their conditions need not be identical. Equal values may be shown once. Results filed as inconclusive are left out. Calls of active or inactive are those of the source. How the source made its calls: active means hit-call score of the fitted dose curve at least 0.9, where 1 is the maximum; inconclusive means response in the unintended direction; inactive means score below 0.9.
# What was measured:
# [1] = molecular target: mouse Cholecystokinin, CCK2 Receptor (CCKB), Cckbr (gene 12426) (UniProt P56481); test: NVS_GPCR_mCKKBCentral: NovaScreen (NVS) G Protein-Coupled Receptor Assay for mouse Cholecystokinin, CCK2 Receptor (CCKB) (AID 2283293)
# Chain of mouse Cholecystokinin, CCK2 Receptor (CCKB), Cckbr (gene 12426) (P56481 whole entry, looked up): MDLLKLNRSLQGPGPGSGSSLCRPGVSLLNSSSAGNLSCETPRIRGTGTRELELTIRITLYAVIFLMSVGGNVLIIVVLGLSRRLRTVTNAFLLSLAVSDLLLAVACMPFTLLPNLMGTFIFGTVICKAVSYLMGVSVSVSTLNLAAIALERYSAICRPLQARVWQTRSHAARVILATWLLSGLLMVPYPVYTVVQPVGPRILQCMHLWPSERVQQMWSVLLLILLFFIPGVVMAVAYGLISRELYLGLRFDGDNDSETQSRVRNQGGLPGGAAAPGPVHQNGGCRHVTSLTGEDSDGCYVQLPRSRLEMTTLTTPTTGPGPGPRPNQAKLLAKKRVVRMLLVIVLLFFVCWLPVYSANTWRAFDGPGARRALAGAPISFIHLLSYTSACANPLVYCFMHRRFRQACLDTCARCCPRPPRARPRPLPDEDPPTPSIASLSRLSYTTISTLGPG
# Protocol: (§1) NVS_GPCR_mCKKBCentral is a biochemical, single-readout assay that uses extracted gene-proteins from Mouse forebrain membranes in a tissue-based cell-free assay. Measurements were taken 2 hours after chemical dosing in a 96-well plate.NVS_GPCR_mCKKBCentral is one of one assay component(s) measured or calculated from the NVS_GPCR_mCKKBCentral assay. It is designed to make measurements of radioligand binding, a form of binding reporter, as detected with scintillation counting signals by Filter-based radiodetection technology.Data from the assay component NVS_GPCR_mCKKBCentral was analyzed into 1 assay endpoint. This assay endpoint, NVS_GPCR_mCKKBCentral, was analyzed in the positive analysis fitting direction relative to DMSO as the negative control and baseline of activity. Using a type of binding reporter, loss-of-signal activity can be used to understand changes in the binding as they relate to the gene Cckbr. Furthermore, this assay endpoint can be referred to as a primary readout, because the performed assay has only produced 1 assay endpoint. To generalize the intended target to other relatable targets, this assay endpoint is annotated to the gpcr intended target family, where the subfamily is rhodopsin-like receptor.
# (§2) Binding assays used specific radioligands (tritiated, iodinated) with non-radioactive competitive displacement ligands in agonist or antagonist protocols (as indicated) and various reference compounds and inhibitors to titrate specific binding to receptors and transporters. Most enzyme assays (CYPs, kinases, phosphatases, proteases, HDACs) used recombinant protein and specific substrates (fluorescence mostly, some colorimetric and radioactive) and inhibitors, followed by a biochemical separation of substrate and product. All assays for the biochemical HTS were initially run in duplicate at a single concentration (10 uM for CYP450 assays and 25 uM for all others). Assay-chemical combinations meeting a pre-defined threshold (e.g., 30% inhibition and other criteria defined below) were then run in singleton concentration-response format with maximum concentration of 20 uM for CYPs and 50 uM for all others. Each assay was run with positive and negative controls, and concurrent controls on every plate. The follow-up (secondary) screen tested active chemical-pairs in concentration series, as well as a few additional assays not tested in the primary screen, some selected negative inactives, and several cases re-run in the concentration series for confirmatory purposes.
# [2] = molecular target: human Opioid Receptor Mu (Opiate Mu), OPRM1 (gene 4988) (UniProt P35372); test: NVS_GPCR_hOpiate_mu: NovaScreen (NVS) G Protein-Coupled Receptor Assay for human Opioid Receptor Mu (Opiate Mu) (AID 2283290);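 further: hits lower bound tracer signal versus DMSO meaning displacement of the ligand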
# Chain of human Opioid Receptor Mu (Opiate Mu), OPRM1 (gene 4988) (P35372 whole entry, looked up): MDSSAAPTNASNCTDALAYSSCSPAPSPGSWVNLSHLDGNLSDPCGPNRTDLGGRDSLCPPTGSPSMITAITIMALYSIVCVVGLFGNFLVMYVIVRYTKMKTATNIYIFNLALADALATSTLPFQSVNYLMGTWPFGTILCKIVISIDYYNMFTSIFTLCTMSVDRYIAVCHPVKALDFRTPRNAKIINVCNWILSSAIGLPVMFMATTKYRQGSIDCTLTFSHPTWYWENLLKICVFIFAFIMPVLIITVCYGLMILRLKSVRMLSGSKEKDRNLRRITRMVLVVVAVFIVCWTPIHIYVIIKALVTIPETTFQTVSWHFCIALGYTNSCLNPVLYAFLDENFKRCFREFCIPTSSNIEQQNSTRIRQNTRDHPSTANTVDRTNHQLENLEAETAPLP
# Procedure, shortened: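 Primary screen in duplicate at 25 uM, with actives followed in concentration series. CHO-derived receptor membranes, cell-free; bound radioligand read by scintillation counting after filtration at 2.5 h, decrease scored against DMSO.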
# [3] = molecular target: rat Adrenergic Receptor, Beta (Adrb), Non-selective Binding, Adrb1 (gene 24925) (UniProt P18090); test: NVS_GPCR_rAdrb_NonSelective: NovaScreen (NVS) G Protein-Coupled Receptor Assay for rat Adrenergic Receptor, Beta (Adrb), Non-selective Binding (AID 2283298)
# Chain of rat Adrenergic Receptor, Beta (Adrb), Non-selective Binding, Adrb1 (gene 24925) (P18090 whole entry, looked up): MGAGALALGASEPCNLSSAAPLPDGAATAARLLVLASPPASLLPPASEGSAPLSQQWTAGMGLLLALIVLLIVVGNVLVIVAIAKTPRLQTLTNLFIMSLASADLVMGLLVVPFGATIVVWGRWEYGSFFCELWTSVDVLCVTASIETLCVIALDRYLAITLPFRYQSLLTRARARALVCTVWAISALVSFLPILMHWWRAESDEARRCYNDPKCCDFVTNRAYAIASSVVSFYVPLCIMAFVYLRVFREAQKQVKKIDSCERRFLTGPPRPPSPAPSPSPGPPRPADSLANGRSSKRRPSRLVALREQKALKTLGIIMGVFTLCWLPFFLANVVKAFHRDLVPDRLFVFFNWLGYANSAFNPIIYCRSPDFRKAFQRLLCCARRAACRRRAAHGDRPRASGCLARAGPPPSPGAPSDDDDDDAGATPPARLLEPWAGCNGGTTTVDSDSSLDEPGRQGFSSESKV
# Procedure, shortened: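 Rat cortical membranes incubated 1 h with beta-adrenergic radioligand and test chemical; bound ligand measured by filtration and scintillation counting. Screen at 25 uM duplicate, then concentration series with 50 uM maximum; loss of signal versus DMSO.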
# [4] = molecular target: guinea pig Bradykinin Receptor B2 (BK2), BDKRB2 (gene 100135486) (UniProt O70526); test: NVS_GPCR_gBK2: NovaScreen (NVS) G Protein-Coupled Receptor Assay for guinea pig Bradykinin Receptor B2 (BK2) (AID 2283292)
# Chain of guinea pig Bradykinin Receptor B2 (BK2), BDKRB2 (gene 100135486) (O70526 whole entry, looked up): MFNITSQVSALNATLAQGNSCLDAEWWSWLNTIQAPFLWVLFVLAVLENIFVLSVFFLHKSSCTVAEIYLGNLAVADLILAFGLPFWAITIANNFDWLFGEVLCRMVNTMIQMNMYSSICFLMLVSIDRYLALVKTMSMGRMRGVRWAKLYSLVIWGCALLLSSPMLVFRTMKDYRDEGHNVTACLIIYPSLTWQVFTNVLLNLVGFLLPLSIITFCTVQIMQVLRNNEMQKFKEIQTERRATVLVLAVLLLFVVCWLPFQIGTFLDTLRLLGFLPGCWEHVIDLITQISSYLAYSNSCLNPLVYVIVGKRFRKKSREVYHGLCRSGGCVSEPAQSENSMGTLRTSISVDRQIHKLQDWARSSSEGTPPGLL
# Procedure, shortened: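 Guinea pig ileum membrane preparation incubated 1 h with radioligand and test chemical; bound counts measured after filtration. Primary duplicate screening at 25 uM, then singleton concentration series with a 50 uM top dose; DMSO as baseline.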
# [5] = molecular target: guinea pig Serotonin, 5-Hydroxytryptamine Receptor 4 (5HT4), HTR4 (gene 100135548) (UniProt O70528); test: NVS_GPCR_g5HT4: NovaScreen (NVS) G Protein-Coupled Receptor Assay for guinea pig Serotonin, 5-Hydroxytryptamine Receptor 4 (5HT4) (AID 2283294)
# Chain of guinea pig Serotonin, 5-Hydroxytryptamine Receptor 4 (5HT4), HTR4 (gene 100135548) (O70528 whole entry, looked up): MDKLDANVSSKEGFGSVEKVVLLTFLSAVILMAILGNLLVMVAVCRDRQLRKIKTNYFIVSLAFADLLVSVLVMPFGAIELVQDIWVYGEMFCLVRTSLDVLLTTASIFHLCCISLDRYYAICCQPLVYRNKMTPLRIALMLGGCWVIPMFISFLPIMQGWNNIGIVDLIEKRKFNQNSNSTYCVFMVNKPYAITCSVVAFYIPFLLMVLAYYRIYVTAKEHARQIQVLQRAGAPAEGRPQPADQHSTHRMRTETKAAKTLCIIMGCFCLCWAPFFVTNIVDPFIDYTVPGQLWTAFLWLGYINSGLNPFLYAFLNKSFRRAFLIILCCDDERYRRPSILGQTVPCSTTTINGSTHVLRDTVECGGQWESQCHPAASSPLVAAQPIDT
# Procedure, shortened: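 Compounds first screened in duplicate at 25 uM, actives followed up in concentration series. Binding measured as displacement of specific radioligand from guinea pig striatal membranes, 1 h, filter-based scintillation read-out versus DMSO baseline.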
# [6] = molecular target: rat Serotonin, 5-Hydroxytryptamine Receptor (5HT), Non-Selective Binding, Htr1a (gene 24473) (UniProt P19327); test: NVS_GPCR_r5HT_NonSelective: NovaScreen (NVS) G Protein-Coupled Receptor Assay for rat Serotonin, 5-Hydroxytryptamine Receptor (5HT), Non-Selective Binding (AID 2283295)
# Chain of rat Serotonin, 5-Hydroxytryptamine Receptor (5HT), Non-Selective Binding, Htr1a (gene 24473) (P19327 whole entry, looked up): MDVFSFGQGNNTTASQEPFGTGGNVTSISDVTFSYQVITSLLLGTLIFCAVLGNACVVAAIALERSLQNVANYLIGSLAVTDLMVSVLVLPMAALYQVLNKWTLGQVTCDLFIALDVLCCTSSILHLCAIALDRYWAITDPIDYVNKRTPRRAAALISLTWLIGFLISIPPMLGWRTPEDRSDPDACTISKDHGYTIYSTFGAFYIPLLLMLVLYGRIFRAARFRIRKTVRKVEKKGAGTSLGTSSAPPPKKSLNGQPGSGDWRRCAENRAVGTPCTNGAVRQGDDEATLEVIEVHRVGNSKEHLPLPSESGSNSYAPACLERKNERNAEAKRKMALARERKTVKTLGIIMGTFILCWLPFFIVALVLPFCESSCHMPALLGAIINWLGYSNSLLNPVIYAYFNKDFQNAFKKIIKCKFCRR
# Procedure, shortened: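 Rat cortex membrane preparation incubated 1 h with radioligand and test chemical; bound radioactivity counted after filtration. Screening began in duplicate at 25 uM with concentration-series follow-up; fitting relative to DMSO.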
# [7] = molecular target: rat Adrenergic, Alpha 1A Receptor (Adra1A), Adra1a (gene 29412) (UniProt P43140); test: NVS_GPCR_rAdra1A: NovaScreen (NVS) G Protein-Coupled Receptor Assay for rat Adrenergic, Alpha 1A Receptor (Adra1A) (AID 2283296)
# Chain of rat Adrenergic, Alpha 1A Receptor (Adra1A), Adra1a (gene 29412) (P43140 whole entry, looked up): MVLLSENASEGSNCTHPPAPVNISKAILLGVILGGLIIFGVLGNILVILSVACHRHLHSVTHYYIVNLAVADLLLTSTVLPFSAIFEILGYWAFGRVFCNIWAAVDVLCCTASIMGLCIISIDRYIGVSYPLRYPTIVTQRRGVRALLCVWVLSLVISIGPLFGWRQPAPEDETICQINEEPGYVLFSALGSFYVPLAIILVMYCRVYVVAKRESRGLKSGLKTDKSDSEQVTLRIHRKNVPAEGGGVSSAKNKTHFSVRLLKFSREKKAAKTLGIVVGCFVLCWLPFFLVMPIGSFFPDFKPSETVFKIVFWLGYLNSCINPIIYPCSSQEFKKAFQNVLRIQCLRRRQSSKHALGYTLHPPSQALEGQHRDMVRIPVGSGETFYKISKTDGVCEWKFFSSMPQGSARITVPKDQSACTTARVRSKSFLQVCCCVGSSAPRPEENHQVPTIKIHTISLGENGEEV
# Procedure, shortened: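 Filter radiodetection after 1 h competitive binding on CEC-pretreated rat cortical membranes. Duplicate single-point screening at 25 uM; active chemicals retested across concentration series.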
# [8] = tested on: rat Adrenergic, Alpha 1B Receptor (Adra1B), gene 24173; test: NVS_GPCR_rAdra1B: NovaScreen (NVS) G Protein-Coupled Receptor Assay for rat Adrenergic, Alpha 1B Receptor (Adra1B) (AID 2283297)
# Protocol: as §1, with “NVS_GPCR_rAdra1B” for “NVS_GPCR_mCKKBCentral”, “Rat liver” for “Mouse forebrain”, “1 hour” for “2 hours”, “48-well plate.NVS_GPCR_rAdra1B” for “96-well plate.NVS_GPCR_mCKKBCentral”, “NVS_GPCR_rAdra1B,” for “NVS_GPCR_mCKKBCentral,”, “Adra1b.” for “Cckbr.”
# as §2, with “Assay-chemical combinations meeting a pre-defined threshold (e.g., 30% inhibition and other criteria defined below) were then run in singleton concentration-response format with maximum concentration of 20 uM for CYPs and 50 uM for all others.” left out
# [9] = molecular target: rat Gamma-Aminobutyric Acid Type B Receptor (GABBR), Gabbr1 (gene 81657) (UniProt Q9Z0U4); test: NVS_GPCR_rGABBR: NovaScreen (NVS) G Protein-Coupled Receptor Assay for rat Gamma-Aminobutyric Acid Type B Receptor (GABBR) (AID 2283301)
# Chain of rat Gamma-Aminobutyric Acid Type B Receptor (GABBR), Gabbr1 (gene 81657) (Q9Z0U4 whole entry, looked up): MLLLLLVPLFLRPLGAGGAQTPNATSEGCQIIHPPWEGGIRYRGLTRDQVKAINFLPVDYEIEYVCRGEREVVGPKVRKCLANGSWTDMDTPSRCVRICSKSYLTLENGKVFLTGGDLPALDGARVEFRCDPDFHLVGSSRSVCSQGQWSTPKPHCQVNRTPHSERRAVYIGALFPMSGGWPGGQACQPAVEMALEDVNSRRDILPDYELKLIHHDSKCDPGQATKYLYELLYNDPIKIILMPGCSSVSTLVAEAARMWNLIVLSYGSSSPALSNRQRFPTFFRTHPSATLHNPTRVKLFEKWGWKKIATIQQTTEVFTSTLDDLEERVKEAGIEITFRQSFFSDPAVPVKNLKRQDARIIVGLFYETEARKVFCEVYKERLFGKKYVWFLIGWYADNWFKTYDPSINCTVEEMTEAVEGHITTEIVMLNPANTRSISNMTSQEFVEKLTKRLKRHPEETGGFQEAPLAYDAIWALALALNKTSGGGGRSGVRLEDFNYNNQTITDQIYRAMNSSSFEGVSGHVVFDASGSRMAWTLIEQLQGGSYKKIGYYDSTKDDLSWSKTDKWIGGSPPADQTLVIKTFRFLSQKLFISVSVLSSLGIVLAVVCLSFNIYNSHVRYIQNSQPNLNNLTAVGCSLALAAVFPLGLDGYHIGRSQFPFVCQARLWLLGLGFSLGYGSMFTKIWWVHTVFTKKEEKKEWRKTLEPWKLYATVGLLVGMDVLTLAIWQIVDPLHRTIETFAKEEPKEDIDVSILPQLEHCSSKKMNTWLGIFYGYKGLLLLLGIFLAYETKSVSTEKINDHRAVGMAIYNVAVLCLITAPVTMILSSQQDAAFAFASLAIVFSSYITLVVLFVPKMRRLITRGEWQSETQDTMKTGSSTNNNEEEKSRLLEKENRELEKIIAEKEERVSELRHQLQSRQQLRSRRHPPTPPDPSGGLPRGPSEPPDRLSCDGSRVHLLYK
# Procedure, shortened: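 Rat cortical membrane preparation, competitive radioligand binding for 1 h with filtration and scintillation readout. Actives from duplicate single-point 25 uM screening proceeded to concentration series with 50 uM top concentration.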
# [10] = molecular target: rat Adrenergic, Alpha 1, Non-selective Receptor (Adra1), Adra1a (gene 29412) (UniProt P43140); test: NVS_GPCR_rAdra1_NonSelective: NovaScreen (NVS) G Protein-Coupled Receptor Assay for rat Adrenergic, Alpha 1, Non-selective Receptor (Adra1) (AID 2283289)
# Chain of rat Adrenergic, Alpha 1, Non-selective Receptor (Adra1), Adra1a (gene 29412) (P43140 whole entry, looked up): as the sequence (P43140 whole entry, looked up) above
# Procedure, shortened: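 Chemicals first screened in duplicate at 25 uM, then actives tested in concentration series up to 50 uM. Binding measured as displacement of radioligand from rat forebrain membrane receptors, 1 h, filtration with scintillation readout; DMSO baseline.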
structure (smiles),measurement,setting,value
O=C(O)c1ccccc1-n1cc(C(=O)O)c(=O)c2cc(Nc3c(F)cc(F)cc3Cl)c(Cl)cc21,outcome,[1],inactive
CC[C@H](NC(=O)c1cc(F)ccc1NS(=O)(=O)c1cccc2cccnc12)c1ccccc1,outcome,[2],inactive
same,outcome,[3],inactive
CN(C)C(=O)C1(N2CCCCC2)CCN(CC[C@@]2(c3ccc(Cl)c(Cl)c3)CN(C(=O)c3ccccc3)CCO2)CC1,AC50,[2],1.41 µM (active)
same,AC50,[4],14 µM (active)
same,AC50,[5],23.6 µM (active)
same,AC50,[6],1.71 µM (active)
same,AC50,[7],10.1 µM (active)
same,AC50,[8],5.65 µM (active)
same,AC50,[3],6.63 µM (active)
Cc1ncc(CO)c(CO)c1O,outcome,[9],inactive
CCOC(=O)O[C@H](C)OC(=O)c1ccc2c(c1)cc(C(=O)NC1CCN(C(C)C)CC1)n2Cc1cc(-c2ccc(Cl)s2)on1,AC50,[10],33.1 µM (active)
same,AC50,[2],2.94 µM (active)
same,AC50,[5],23.6 µM (active)
same,AC50,[6],11.1 µM (active)
CCN(CC)C(=O)c1cc(S(=O)(=O)Cc2ccccc2)c(N2CCC(c3ccccc3)CC2)cc1N(CC)CCN(C)C,AC50,[2],10.3 µM (active)
same,AC50,[6],11.3 µM (active)
same,AC50,[7],17.8 µM (active)
same,AC50,[8],6.1 µM (active)
O=c1c(-c2ccc(O)cc2)coc2cc(O)cc(O)c12,outcome,[10],inactive
CCCCCCCCOC(=O)c1cc(O)c(O)c(O)c1,AC50,[2],18 µM (active)
C[C@]12CC[C@@H]3c4ccc(O)cc4CC[C@H]3[C@@H]1CCC2=O,outcome,[5],inactive
Cc1cc2c(cc1C(F)(F)F)N(C(=O)Nc1ccc(Oc3cccnc3C)nc1)CC2,outcome,[2],inactive
same,AC50,[5],5.92 µM (active)
same,AC50,[6],0.43 µM (active)
CCCCOC(=O)c1ccc(O)cc1,outcome,[8],inactive
Clc1ccccc1C(c1ccccc1)(c1ccccc1)n1ccnc1,outcome,[2],inactive
Clc1cc(Cl)c2c(c1)N=C1CCCCCN1C2,AC50,[10],6.44 µM (active)
same,AC50,[5],5.45 µM (active)
same,AC50,[7],3.54 µM (active)
same,AC50,[8],5.42 µM (active)
CN(C)c1ccc(C(=C2C=CC(=[N+](C)C)C=C2)c2ccc(N(C)C)cc2)cc1,AC50,[10],4.81 µM (active)
same,AC50,[2],2.5 µM (active)
same,AC50,[4],12.3 µM (active)
same,AC50,[1],10.3 µM (active)
same,AC50,[5],7.22 µM (active)
same,AC50,[6],25 µM (active)
same,AC50,[7],20.9 µM (active)
same,AC50,[3],17.3 µM (active)
O=C1c2ccccc2C(=O)N1CCc1noc(-c2ccc(CN3CCCCCC3)s2)n1,AC50,[10],9.19 µM (active)
same,AC50,[5],4 µM (active)
same,outcome,[6],inactive
same,AC50,[7],5.59 µM (active)
COc1cc(C(=O)NC2CCN(C)CC2)ccc1Nc1ncc2c(n1)N(C1CCCC1)CC(F)(F)C(=O)N2C,AC50,[10],3.85 µM (active)
same,AC50,[2],17.4 µM (active)
same,AC50,[4],2.81 µM (active)
same,AC50,[5],8.4 µM (active)
same,outcome,[6],inactive
same,AC50,[7],7.27 µM (active)
same,AC50,[8],15.5 µM (active)
O=C(O)Cc1cc(I)c(Oc2ccc(O)c(I)c2)c(I)c1,outcome,[9],inactive
O=c1[nH]sc2ccccc12,outcome,[2],inactive
same,AC50,[5],33.7 µM (active)
CN(C[C@@H](CC[N+]12CCC(C3CCCCC3)(CC1)CC2)c1ccc(Cl)c(Cl)c1)C(=O)c1cc(C(F)(F)F)cc(C(F)(F)F)c1,AC50,[2],2.11 µM (active)
same,AC50,[5],8.02 µM (active)
NCc1cccc(C2CCN(C(=O)c3ccc(C#Cc4ccccc4F)o3)CC2)c1,AC50,[10],21.5 µM (active)
same,AC50,[2],2.56 µM (active)
same,AC50,[5],17.6 µM (active)
same,AC50,[6],14.8 µM (active)
same,outcome,[7],inactive
same,AC50,[8],25 µM (active)
CCCC(=O)OCCC(C)C,outcome,[1],inactive
CCN(Cc1cccnc1)C(=O)c1cccc(Cl)c1[C@]1(C)C(=O)N(Cc2ccc(OC)cc2OC)c2ccc(Cl)cc21,AC50,[10],11.4 µM (active)
same,AC50,[2],1.48 µM (active)
same,AC50,[5],15 µM (active)
same,AC50,[6],17.4 µM (active)
CCCCCCCCCCCC[N+](C)(C)C,outcome,[2],inactive
same,AC50,[5],17.9 µM (active)
CC/C(=C(/CC)c1ccc(O)cc1)c1ccc(O)cc1,outcome,[10],inactive
same,AC50,[2],5.64 µM (active) and 4.96 µM (active) and 10.7 µM (active)
same,AC50,[1],37.9 µM (active)
same,AC50,[5],39.4 µM (active)
same,outcome,[9],inactive
c1ccc(C[n+]2cccc3ccccc32)cc1,AC50,[10],11.7 µM (active)
same,AC50,[7],11 µM (active)
Cc1occc1C(=O)Nc1ccc(C(=O)N2CCC(F)(F)/C(=C\C(=O)N3CCC(N4CCCCC4)CC3)c3ccccc32)cc1,AC50,[10],6.08 µM (active)
same,AC50,[5],0.579 µM (active)
same,outcome,[6],inactive
same,AC50,[8],3.24 µM (active)
COc1ccc2cc(S(=O)(=O)N[C@H](CC(=O)N[C@H](Cc3ccc(CN4[C@H](C)CCC[C@@H]4C)cc3)C(=O)N(C)C(C)C)c3ccc4c(c3)OCO4)ccc2c1,AC50,[10],15.7 µM (active)
same,AC50,[2],8.69 µM (active)
same,AC50,[4],13.8 µM (active)
same,AC50,[5],16.8 µM (active)
same,outcome,[6],inactive
same,outcome,[7],inactive
same,AC50,[8],23.9 µM (active)
